For 40 molecules, Percent Effect results are on record in ChEMBL document CHEMBL3988442, “University of Dundee, Small-Polar-MMV Screening Library” (2021).

SMILES strings stand for the structures.

The target of this assay is Shiga toxin 2 (Escherichia coli O157:H7) (UniProt P09385+P09386). Description: E. coli 0.157:H7 Shiga Toxin SOP - stx2 screening assay. The assay is classed as functional. Set-up: scale not given: direction of the effect not stated beside the values. The conditions noted are these: 30 µM.
Consider `Cc1nc(C)n(CC2CCCCN2CC(=O)Nc2ccncc2)n1` (stereo not given), for which the Percent Effect is -16.8%. As to `Cc1nnc(N2CC[C@H]3C[C@@H](C(=O)NC4CCCC4)O[C@H]3C2)s1`, the Percent Effect was -4.68%. The result for `CC(C)n1[nH]c(=O)c2c1NC(=O)CC2c1cccnc1` (stereo not given) reads -6.55%; that for `Cc1ncc(-c2ccnc(N3CCN(C)CC3)n2)c(-c2cccnc2)n1`, -20.4%. As to `CCOc1ccccc1C(=O)N1CCCC1c1ncc2c(n1)CCNC2` (stereo not given), the Percent Effect amounted to 48.2%. For the molecule `CC(=O)Nc1nc(CN2CCOC(Cn3cc(C)cn3)C2)cs1` (stereo not given), the Percent Effect stood at 16.6%. In the case of `O=C(O)c1cc(S(=O)(=O)N2CCOc3ccccc32)ccc1F`, the Percent Effect is -3.29%.

Take `O=C(c1cnc(COc2ccccc2)nc1O)N1CCOCC1`: the Percent Effect was -10.9%. With `CSCc1cccc(S(=O)(=O)NCCCO)c1`, the Percent Effect is -26.7%. The result for `CC(C)CCN1CN=C(NS(=O)(=O)c2ccc(F)cc2)NC1` reads -27.2%. With `O=C(N1CCOCC1)[C@@]12CCO[C@@H]1CCN(CC1CCCCC1)C2`, the Percent Effect is -36.5%. Regarding `COCCN1CCC(NCc2ccc(C#N)cc2)C1` (stereo not given), the Percent Effect was -49.3%.

In the case of `CN1CCN(c2ncc3c(=O)n(-c4cccc(F)c4)c(=O)[nH]c3n2)CC1`, the Percent Effect was -20.7%. For `O=C(NCCCN1CCOCC1)Nc1cnc2cc(Cl)ccc2c1O`, the Percent Effect was -13.4%. Consider `COc1cccc(CNC(CN2CCN(C)CC2)c2ccccc2)c1` (stereo not given), for which the Percent Effect is -26%. `Nc1nccc(N2CCCC(CO)(CCOc3ccccc3)C2)n1` (stereo not given): the Percent Effect is -17.8%. With `CCOC(=O)c1sc(NC(=O)CN(C)S(C)(=O)=O)c(C#N)c1C`, the Percent Effect stood at 2.91%.

Consider `Cc1ccccc1N1CC2(CCN(S(=O)(=O)C3CC3)C2)CC1=O` (stereo not given), for which the Percent Effect was -4%. For the molecule `COc1ncccc1CNC(=O)NC1CCOc2ccccc21` (stereo not given), the Percent Effect was -19.2%.

On to `O=C(CCc1nc2cccnc2[nH]1)NCc1cccnc1`, for which the Percent Effect was -44%. Turning to `Cn1cnc2c1C(COCC1CCOCC1)CN(C(=O)c1ccoc1)C2` (stereo not given), the Percent Effect was -11.7%. Take `O=C(Nc1nccs1)N1CCCC(N2CCNC2=O)C1` (stereo not given): the Percent Effect is -10.1%. Consider `CC(C)NC(=O)N1CCN(S(=O)(=O)C2CC2)CC2(CC(=O)N(C)C2)C1` (stereo not given), for which the Percent Effect was -20.5%.

Regarding `CCn1cc2c(n1)CN(Cc1ccoc1)CC2COCC1CC1` (stereo not given), the Percent Effect came out at 13.8%. Take `Cc1cccc(-c2[nH]ncc2CNCC2CCN(CC(C)O)CC2)c1` (stereo not given): the Percent Effect came to 20.1%. The result for `Cc1nccc(-c2cccc(NCC(=O)N3CCCCCCC3)c2)n1` reads 18.8%. In the case of `C=C(C)COCCNC(=O)C1CCCN1C(C)=O` (stereo not given), the Percent Effect is -6.8%. Turning to `Cc1nn(C)c(C)c1C1CCCN1C(=O)c1cc[nH]n1` (stereo not given), the Percent Effect stood at 11.4%. Consider `COC(=O)CCNC(=O)c1ccoc1CN1c2ccccc2CC1C` (stereo not given), for which the Percent Effect was -1.74%. Take `CCS(=O)(=O)N1CCC[C@]2(C(=O)N(C)C)CN(c3ccccn3)C[C@@H]2C1`: the Percent Effect is -10.3%.

As to `Cc1ccc(NC2CCN(C(=O)Cc3cccc(F)c3)CC2)nn1`, the Percent Effect was 11.3%.

Regarding `CN(CCCOc1ccccc1)C(=O)CN1CCc2cncnc2C1`, the Percent Effect was 9.42%.

As for `Cc1nnc(CN2CCCC(c3cc(C(N)=O)[nH]n3)C2)o1` (stereo not given), the Percent Effect is 4.59%. The result for `Cc1cc(CN2CCCC2c2noc(C3CC3)n2)c2ccccc2n1` (stereo not given) reads 9.51%; that for `Cc1cnn(CCNCc2csc(-c3ccc4c(c3)OCO4)n2)c1`, 23.7%; that for `Cc1ccc(CN2CCC3(C2)C(=O)N(CC(C)C)c2ccccc23)s1` (stereo not given), -42.5%. Turning to `Cc1cccc(NC2CCN(C(=O)Nc3cccc4[nH]ccc34)CC2)n1`, the Percent Effect is -50%.

For the molecule `CCN(Cc1ccc2c(c1)OCO2)C(=O)NC(C)Cn1cccn1` (stereo not given), the Percent Effect is -12.4%.

For `CCOCC1CC2(CCN(C(=O)c3ccccn3)CC2)CO1` (stereo not given), the Percent Effect worked out at 5.8%. As to `Cc1cc(C)n(C2CN(CC(O)c3ccc4c(c3)OCO4)C2)n1` (stereo not given), the Percent Effect was 7.61%.
